Reference: PubChem BioAssay (NCI)
“And” between values parts separate entries of the source, which are not always exact repeats. Identical values can stand only once. Compounds without any hit were thinned out: in the full panel of roughly 83,000, 20% have a hit.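 The test compound was applied at a single concentration to cells in 96-well plates for 48 hours, and percent growth was recorded.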

What was measured:
Assay in all cases: NCI-60 one-dose screen, 48 h (100 = growth as untreated, 0 = no growth, -100 = all killed)
Details in all cases: 10 µM unless noted; active = growth percent below 10; inactive = the rest
[1] = tested on: NCI-H23 lung
[2] = tested on: NCI-H226 lung
[3] = tested on: NCI-H322M lung
[4] = tested on: HOP-62 NSCLC
[5] = tested on: NCI-H460 lung
[6] = tested on: HOP-92 NSCLC
[7] = tested on: A549/ATCC NSCLC
[8] = tested on: 786-0 renal
[9] = tested on: COLO 205 colon
[10] = tested on: DU-145 prostate
[11] = tested on: K-562 leukemia
[12] = tested on: MALME-3M melanoma
[13] = tested on: MDA-MB-231 breast
[14] = tested on: RXF 393 renal
[15] = tested on: SF-268 CNS
[16] = tested on: SF-295 CNS
[17] = tested on: SF-539 CNS
[18] = tested on: UACC-257 melanoma
[19] = tested on: M14 melanoma

Measured: growth

COc1ccc2oc3cc(NCCN(C)C)ccc3c(=O)c2c1
inactive: [1] 112% and 83% | [2] 109% and 102% | [3] 76.5% | [4] 88.2% and 54.1% | [5] 97.7% and 61.7% | [6] 88.2% and 82.1% | [7] 95.2% and 73.8% | [8] 103% and 76.9% | [9] 84.3% and 47.7% | [10] 108% and 76.6% | [11] 66.7% and 43.2% | [12] 94.8% and 81.7% | [13] 83.5% and 73.6% | [14] 107% and 92.5% | [15] 104% and 82.7% | [16] 54.7% and 72.1% | [17] 80.7% and 84.2% | [18] 86.9% | [19] 96.5% and 76.7%

Cc1cc(O)c(C(C)C)cc1N=O
inactive: [1] 95.4% and 111% | [2] 99.6% and 108% | [3] 115% and 104% | [4] 103% and 99.4% | [5] 115% | [6] 79.7% | [7] 106% and 99.9% | [8] 98.6% and 103% | [9] 106% and 112% | [10] 108% and 104% | [11] 99.6% | [12] 113% and 108% | [13] 83.3% and 100% | [14] 112% and 113% | [15] 99.7% and 96.1% | [16] 98.8% and 121% | [17] 98.7% and 101% | [18] 103% and 97.1% | [19] 104%

O=C(O)C(Cc1ccc(OS(=O)(=O)Cc2ccccc2)cc1)NS(=O)(=O)Cc1ccccc1 (centres undefined)
inactive: [1] 105% and 112% | [2] 108% and 109% | [3] 119% and 127% | [4] 105% and 118% | [5] 106% and 119% | [6] 135% and 102% | [7] 101% and 105% | [8] 98.9% and 114% | [9] 114% | [10] 101% and 108% | [11] 105% and 101% | [12] 95.8% and 136% | [13] 102% | [14] 118% and 126% | [15] 105% and 98% | [16] 106% and 102% | [17] 97.7% and 101% | [18] 100% and 101% | [19] 113% and 100%

CC1CC(O)CC(C)(C)C1.CC1CC(O)CC(C)(C)C1.CC1CC(O)CC(C)(C)C1.CC1CC(O)CC(C)(C)C1.[Ti] (centres undefined)
inactive: [1] 104% | [2] 97.2% | [3] 105% | [4] 103% | [5] 109% | [6] 99.2% | [7] 92.6% | [8] 107% | [9] 108% | [10] 121% | [11] 98.2% | [12] 103% | [13] 96.2% | [14] 112% | [15] 115% | [16] 102% | [17] 107% | [18] 113% | [19] 96%

CCCCNC(=O)c1ccccc1C
inactive: [1] 90.4% | [2] 94.4% | [3] 89.4% | [4] 91.1% | [5] 105% | [6] 96.3% | [7] 100% | [8] 92.9% | [9] 98.3% | [10] 104% | [11] 103% | [12] 87.4% | [13] 103% | [14] 94.8% | [15] 101% | [16] 94.6% | [17] 107% | [18] 100% | [19] 90.4%

CCOP(=O)(OCC)/C(C#N)=C/c1c(C)[nH]c2ccccc12
inactive: [1] 103% | [2] 84% | [3] 107% | [4] 89.1% | [5] 101% | [6] 84% | [7] 93.1% | [8] 106% | [9] 107% | [10] 107% | [11] 94.6% | [12] 105% | [13] 90.4% | [14] 108% | [15] 102% | [16] 95.1% | [17] 99% | [18] 92.6% | [19] 92.4%
